The record followed here is PubChem BioAssay (NCI).

The panel holds about 83,000 compounds, 20% with a hit somewhere; the sample as a whole holds those more often.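 Treatment: one concentration, 48 hours, 96-well format. Scoring: percent growth, with anything below 10 considered active.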 A number with no mark means an inactive call. Active and inactive are the calls of the source.

This experiment relates to HL-60(TB) leukemia. Kind of experiment: NCI-60 one-dose screen, 48 h (100 = growth as untreated, 0 = no growth, -100 = all killed). Particulars: 10 µM unless noted.
Regarding `O=C(CN1CCN(c2ncnc3c2cnn3-c2ccccc2)CC1)Nc1ccc(Cl)cc1`, the growth is 58.6%. For the compound `COc1ccc(C2NC(=S)NC(C)=C2C(=O)OC(C)C)cc1OC` (stereo not given), the growth is 100%.

`Nc1nnc(-c2c[nH]c3ccc(F)cc23)c(-c2c[nH]c3ncccc23)n1`: the growth is 63.3%. In the case of `COc1ccc(CCC2NCCc3c(Br)c4c(c(OC)c32)OCO4)cc1` (stereo not given) it was -11.6% (active); in that of `CCCn1c(=O)c2[nH]c(-c3ccc(OCc4nc5ccc(C)cc5[nH]4)cc3)nc2n(CCC)c1=O`, 4.56% (active); in that of `O=C(Nc1nc2ccccc2s1)Nc1ccccc1Cl`, 97.4%. Consider `O=C1NC(=NC23CC4CC(CC(C4)C2)C3)N/C1=C\c1ccc2ncsc2c1`, for which the growth is -16.1% (active). In the case of `COc1ccc2oc3c4[nH]c5ccccc5c4c4c(c3c2c1)C(=O)N(C(=O)OC(C)(C)C)C4=O` it was -7.65% (active); in that of `Cc1ccc(C(=O)C(c2c[nH]c3ccccc23)c2c[nH]c3ccccc23)cc1`, 17.2%; in that of `O=C(N=Nc1c(O)[nH]c2ccc(Cl)cc12)c1ccc2nc(-c3ccccc3)[nH]c2c1`, 72.5%.

As for `Cn1cc(-c2nnc(N)nc2-c2c[nH]c3ccccc23)c2cccnc21`, the growth was 13.5%. With `CC(C)CSc1nc(NCCc2c[nH]c3ccccc23)c(C#N)c(-c2ccc(F)cc2)n1`, the growth is 49.7%. As for `CC1[C@H]2[C@H](C[C@H]3[C@@H]4CC=C5c6sc(Nc7cccc(Cl)n7)nc6CC[C@]5(C)[C@H]4CC[C@@]32C)O[C@]12CC[C@@H](C)CO2` (stereo not given in full), the figure is 45.4%. As for `O=C(CNc1nc(-c2ccccc2)cs1)Nc1cccc([N+](=O)[O-])c1`, the figure is -8.94% (active). As for `C=C1CC[C@@H]2[C@]3(C)COC(c4ccco4)O[C@@H]3CC[C@@]2(C)[C@@H]1C/C=C1/C(=O)OCC1OC(C)=O` (stereo not given in full), the figure is -5.13% (active). Turning to `Cc1ccc(-c2nc(Nc3ccccc3S(N)(=O)=O)c3ccccc3n2)cc1`, the growth was 81.1%. In the case of `Cn1cc(-c2cc(N)n3nc(-c4c[nH]c5ccc(F)cc45)cc3n2)c2cc(Br)cnc21` it was 33.2%; in that of `Cc1cc2c(cc1Cl)C(=O)/C(=C/c1ccccc1)O2`, -13.7% (active).

On to `COC1=C[C@]23CCC(=O)N2CCc2cc4c(cc2[C@@H]3[C@@H]1OC(=O)CCCC(C)C)OCO4`, for which the growth is 7.81% (active).

As to `COc1ccc2c(c1)c(-c1cc3nc(-c4cn(C)c5ncccc45)cc(N)n3n1)cn2C`, the growth was -66.3% (active). As for `O=C(c1ccc(Cl)cc1)c1ccc(OCCCN2CCN(c3ccncc3)CC2)cc1`, the figure is -3.36% (active). In the case of `Cc1ccc2c(N)c(C(=O)Nc3ccc(OC(F)(F)F)cc3)sc2n1` it was 61.6%; in that of `O=C(Cn1c(/C=C/c2ccccc2)nc2ccccc2c1=O)Nc1ccc(Cl)cc1`, 99.2%. As for `COc1cc(C2CC(c3ccc(C(F)(F)F)cc3)=Nc3c(N)nc(N)nc3N2)ccc1Oc1nc(Nc2ccc(F)cc2)nc(N(C)C)n1` (stereo not given), the figure is 13.7%. As for `O=C(O)c1cccc(-c2ccc(/C=N/NC(=O)c3[nH]c4ccc(Br)cc4c3-c3ccccc3)s2)c1`, the growth is 42.4%.

In the case of `N#Cc1c(NC(=O)c2cccc(C(F)(F)F)c2)sc2c1CCC(O)=C2`, the growth was 30%.

On to `C#CCN(C)CCCOc1ccc(N(CC)C(=O)c2cc(C(C)C)c(O)cc2O)cc1Cl`, for which the growth is -63.8% (active). In the case of `Fc1ccc(F)c(CNc2nc(SCCN3CCOCC3)nc3c2cnn3CC(Cl)c2ccc(Br)cc2)c1` (stereo not given) it was -12.3% (active); in that of `COc1ccc(C(=O)C[n+]2cccc3c4ccccc4ccc32)cc1`, 22%; in that of `Nc1nnc(-c2cncc(Br)c2)c(-c2c[nH]c3ccc(Br)cc23)n1`, 36.7%.

`CCCSc1nc(Nc2ccc(S(N)(=O)=O)cc2)c(C#N)c(-c2ccc(Cl)cc2)n1`: the growth was 46.3%.

`CCCCCCCCCCCCCCCCCC(=O)Nc1ccc(OC)cc1`: the growth is 90.3%. In the case of `C/C(=N\Nc1ccc(S(N)(=O)=O)cc1)c1cnn(-c2cc(=O)[nH]c3ccc(Br)cc23)c1C` it was 84.7%.

On to `Cc1ccc(C(=O)Nc2ccc(-n3ccnc3)c(C(F)(F)F)c2)cc1C#Cc1cnc2cccnn12`, for which the growth was -19.6% (active). As for `Clc1ccccc1Nc1nnc(-c2c[nH]c3ccccc23)o1`, the figure is -0.476% (active).

Regarding `Cc1ccc(C(=O)Nc2cc(-n3ccnc3)cc(C(F)(F)F)c2)cc1-n1cc(-c2cnc3cccnn23)nn1`, the growth was 50.5%. With `CN1C/C(=C\c2ccc(O)cc2O)c2[o+]c3cc(O)ccc3cc2C1`, the growth is 46.8%. For the compound `Oc1ccc(F)c(Nc2nc(SCCN3CCOCC3)nc3c2cnn3CC(Cl)c2ccc(Br)cc2)c1` (stereo not given), the growth is 2.22% (active). In the case of `C/C(=N\N=C\c1ccc(N(C)C)cc1)c1ccc2c(c1)Nc1ccccc1S2` it was 59.2%. In the case of `CCOc1ccc(Nc2nc3ccccc3nc2Nc2ccc(OCC)cc2)cc1` it was 31.4%.
